Compounds without any hit were thinned out: in the full panel of roughly 83,000, 20% have a hit.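 The endpoint reported here, percent growth, reads 100 for growth as untreated, 0 for no net growth and -100 for all cells dead.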 Calls of active or inactive are those of the source. Rule for the calls: active = growth percent below 10; inactive = the rest.
How the values were obtained:
Assay in all cases: NCI-60 one-dose screen, 48 h (100 = growth as untreated, 0 = no growth, -100 = all killed)
[1] = test system: NCI-H23 lung; conditions: 10 µM unless noted
[2] = test system: NCI-H226 lung; conditions: 10 µM unless noted
[3] = test system: NCI-H322M lung; conditions: 10 µM unless noted
[4] = test system: HOP-62 NSCLC; conditions: 10 µM unless noted
[5] = test system: NCI-H460 lung; conditions: 10 µM unless noted
[6] = test system: HOP-92 NSCLC; conditions: 10 µM unless noted
[7] = test system: NCI-H522 lung; conditions: 10 µM
[8] = test system: 786-0 renal; conditions: 10 µM unless noted
[9] = test system: COLO 205 colon; conditions: 10 µM unless noted

Measured: growth

COc1ccc2nc(N/N=C(\C)c3ccccn3)cc(C)c2c1
active: [2] -49.5% | [3] 8.51% | [4] 2.82% | [5] -68% | [6] 7.16% | [7] -20.8% | [8] -89.7% | [9] -78.2%
inactive: [1] 19.8%

COc1ccc(CNC(=O)c2c(C)n([O-])c3ccc(OC)cc3[n+]2=O)cc1
inactive: [1] 98.2% | [2] 110% | [3] 89.7% | [4] 105% | [5] 118% | [8] 96% | [9] 108%
active: [6] -1.17% | [7] -2.57%

CC[C@H]1CN2CCc3cc(OC)c(OC)cc3C2C[C@@H]1CC1NCCc2cc(OC)c(OC)cc21 (some centres not stated)
active: [1] -34.3% | [2] -25.4% | [3] -23.2% | [4] -29.4% | [5] -25.6% | [6] -17.8% | [7] -71.2% | [8] -19.6% | [9] -66.1%

CC1C(=O)NC2=Nc3ccccc3C(=O)NN21 (configuration not stated)
inactive: [1] 97.2% | [2] 92.9% | [3] 97.2% | [4] 87.8% | [5] 104% | [6] 94.9% | [7] 97.5% | [8] 97.9% | [9] 104%

O=c1ncc(-c2ccc(C(F)(F)F)cc2)c(NC2CCCCCC2)[nH]1
inactive: [1] 64.9% | [2] 71.5% | [3] 90.9% | [4] 64% | [5] 55.1% | [7] 29% | [8] 76.7% | [9] 46.2%
active: [6] -2.61%

COC(=O)c1c(NC(=O)CSc2nnnn2-c2ccc(OC)cc2)sc(C)c1C
inactive: [1] 76.7% | [2] 79.4% | [3] 100% | [4] 99.3% | [5] 106% | [6] 75.1% | [7] 91.1% | [8] 107% | [9] 105%

COc1cc(-c2nc3nc4sc(C)c(C)c4c(=O)n3[nH]2)cc(OC)c1OC
inactive: [1] 94.1% | [2] 112% | [3] 93% | [4] 74.2% | [5] 92.9% | [6] 70.8% | [7] 61.4% | [8] 87.9% | [9] 94.2%

C=CCNC(=O)/C(=C/c1cccc([N+](=O)[O-])c1)NC(=O)c1ccccc1
inactive: [1] 98.6% | [2] 90.5% | [3] 107% | [4] 92.4% | [5] 111% | [6] 91.9% | [7] 97.5% | [8] 84.7% | [9] 120%

Cc1onc(-c2ccccc2Cl)c1C(=O)N[C@@H]1C(=O)N2[C@@H]1SC(C)(C)[C@@H]2C(=O)O
inactive: [1] 112% | [2] 99.2% | [3] 104% | [4] 97.1% | [5] 112% | [6] 110% | [7] 96.1% | [8] 99% | [9] 109%

O=C(N/N=C/c1cccc([N+](=O)[O-])c1)c1ccc(Br)o1
inactive: [1] 102% | [2] 109% | [3] 105% | [4] 106% | [5] 114% | [6] 85.7% | [7] 85.7% | [8] 92.5% | [9] 97.9%

CC(=O)Nc1cc(C(c2ccccc2)c2ccccc2)cc(C(c2ccccc2)c2ccccc2)c1C
active: [4] 8.81%
inactive: [1] 60% | [2] 55.6% | [3] 81.7% | [5] 55.4% | [6] 41.4% | [7] 45.6% | [8] 63.6% | [9] 64.3%

O=C1Nc2ccc(Cl)cc2/C1=C/c1cccs1
inactive: [1] 88.9% | [2] 88.7% | [3] 90.5% | [4] 80.8% | [5] 93.4% | [6] 93.7% | [7] 96.2% | [8] 108% | [9] 117%

CCOC(=O)Nc1cc(-c2ccc(C)c(NS(C)(=O)=O)c2)nn2c(C)nnc12
active: [3] 2.04% | [6] -10.2% | [7] -11.8% | [9] 3.41%
inactive: [1] 18% | [2] 35% | [4] 14.1% | [5] 28.5% | [8] 35.5%

NC(=O)NS(=O)(=O)c1ccc(N2N=C(C(F)(F)F)CC2c2cc(C(F)(F)F)cc(C(F)(F)F)c2)cc1 (configuration not stated)
inactive: [1] 91.3% | [2] 101% | [3] 88.4% | [4] 103% | [5] 81.3% | [6] 49.8% | [7] 38.4% | [8] 95.2% | [9] 99.8%

CN1CCC[C@@H]1CCO[C@](C)(c1ccccc1)c1ccc(Cl)cc1
inactive: [1] 79.9% | [2] 75.5% | [3] 78.4% | [4] 75.2% | [5] 91.3% | [6] 51.6% | [7] 88% | [8] 66.5% | [9] 20%

CC(NC(N)=S)c1ccccc1 (configuration not stated)
inactive: [1] 110% | [2] 101% | [3] 97.8% | [4] 85.6% | [5] 101% | [6] 106% | [7] 102% | [8] 98% | [9] 107%

CCOC(=O)CCC(=O)O[C@H]1[C@H](O[C@@H]2[C@@H](C)[C@H](O[C@H]3C[C@@](C)(OC)[C@@H](O)[C@H](C)O3)[C@@H](C)C(=O)O[C@H](CC)[C@@](C)(O)[C@H](O)[C@@H](C)C(=O)[C@H](C)C[C@@]2(C)O)O[C@H](C)C[C@@H]1N(C)C
inactive: [1] 99.6% | [2] 97.2% | [3] 90.2% | [4] 94.6% | [5] 119% | [6] 102% | [7] 92.6% | [8] 98.2% | [9] 109%

CCSc1nc(-c2cccs2)n2nc(-c3ccco3)cc2n1
inactive: [1] 95% | [2] 94.9% | [3] 116% | [4] 101% | [5] 104% | [6] 71.3% | [7] 91.8% | [8] 113% | [9] 123%

C1CCC(C(CC2CCCCN2)C2CCCCC2)CC1 (configuration not stated)
active: [1] 9.26% | [4] -81.6% | [5] -84.3% | [6] -2.64% | [7] -16.8% | [8] -86.7% | [9] -63.6%
inactive: [2] 28% | [3] 49.8%

c1ccc2nc(N/N=C3\CCCCC3C3CCCCC3)ccc2c1 (configuration not stated)
inactive: [1] 40.1% | [2] 53.8% | [3] 64.5% | [5] 39.7% | [7] 60% | [8] 48.6% | [9] 41%
active: [4] 8.28% | [6] -11.3%

COc1cc(/C=N/OC(=O)Nc2ccccc2)cc(OC)c1OC
inactive: [1] 107% | [2] 96% | [3] 92.2% | [4] 93.9% | [5] 109% | [6] 74.6% | [7] 86.2% | [8] 103% | [9] 107%

O=C(COc1cccc(/C=C2\Oc3ccc4ccccc4c3C2=O)c1)c1ccc(Cl)cc1
inactive: [1] 28.3% | [2] 91.9% | [3] 108% | [4] 101% | [5] 114% | [6] 81.9% | [7] 38% | [8] 105% | [9] 102%

COc1ccc2c(c1)[n+](=O)c(/C=C/C(=O)c1cc(OC)c(OC)c(OC)c1)c(C)n2[O-]
active: [6] -22.4% | [7] -60.1%
inactive: [1] 80% | [2] 84.5% | [3] 110% | [4] 94.3% | [5] 81.8% | [8] 67.2% | [9] 32%

Cc1nn(-c2nc3ccccc3s2)c(C)c1Oc1ccccc1O
inactive: [1] 109% | [2] 80.5% | [3] 101% | [4] 53.3% | [5] 24.6% | [6] 93.2% | [7] 59.9% | [8] 89.2% | [9] 92.3%

CC(=O)c1ccccc1NC(=O)C(C)(c1ccccc1)c1ccccc1
inactive: [1] 82.7% | [2] 91% | [3] 89.3% | [4] 40.4% | [5] 106% | [6] 86.4% | [7] 77.3% | [8] 92.5% | [9] 114%

Cc1ccc(S(=O)(=O)NCCN2c3nc4ccccc4cc3Sc3cc4ccccc4nc32)cc1
inactive: [1] 56.9% | [2] 65.6% | [3] 91.7% | [4] 55.8% | [5] 70.8% | [6] 15.7% | [7] 52.8% | [8] 61.9% | [9] 113%

COc1cc(/C=C2\CN(C)CC3=C2Nc2nc(SC)[nH]c(=O)c2C3c2cc(OC)c(OC)c(OC)c2)cc(OC)c1OC (configuration not stated)
inactive: [1] 49.4% | [2] 72.1% | [3] 86.7% | [4] 69.8% | [5] 10.1% | [6] 82.7% | [7] 37.8% | [8] 67.4% | [9] 31.2%

CC(=O)O[C@H]1CC[C@@]2(C)C(=CC[C@@H]3[C@@H]2CC[C@]2(C)C(c4cccnc4)=CC[C@@H]32)C1
inactive: [1] 66.6% | [2] 64.1% | [3] 95.6% | [4] 75.7% | [5] 68.2% | [6] 79.4% | [7] 38.3% | [8] 13.6% | [9] 81.8%

Source: PubChem BioAssay (NCI)
